Source: the antibiotic and cytotoxicity screens of Wong et al. (2023)
Out of some 39,000 compounds screened, about 1,500 (3.8%) were called active. The sample holds actives, similar compounds and a random draw of the others, so the mix is not that of the screen.

tested on: HSkMC (human skeletal muscle cells); test: cytotoxicity call (relative viability < 0.9); conditions: 10 µM

Row | SMILES | cytotoxicity call
1 | C[C@H](CO)N1C[C@H](C)[C@H](CN(C)Cc2ccc(C(=O)Nc3ccccc3N)cc2)Oc2ccc(NC(=O)Nc3ccc(C(F)(F)F)cc3)cc2C1=O | active
2 | Nc1ncnc2c1ncn2[C@@H]1O[C@H](COP(=O)(O)O)[C@@H](O)[C@H]1O | inactive
3 | C[C@@H]1CCCCO[C@H](CN(C)Cc2ccc3c(c2)OCO3)[C@H](C)CN([C@H](C)CO)C(=O)c2cc(NC(=O)Nc3ccc4c(c3)OCO4)ccc2O1 | inactive
4 | Cc1ccc(S(=O)(=O)Nc2ccc3c(c2)C(=O)N([C@@H](C)CO)C[C@@H](C)[C@@H](CN(C)Cc2ccc(Cl)c(Cl)c2)O3)cc1 | active
5 | O=C(N[C@H]1CCN(C(=O)c2cc(C(F)(F)F)cc(C(F)(F)F)c2)[C@H](Cc2ccc(Cl)cc2)C1)c1ccnc2ccccc12 | active
6 | C[C@H]1CCCCO[C@@H](CN(C)Cc2ccc(C(=O)O)cc2)[C@@H](C)CN([C@@H](C)CO)C(=O)c2cc(NC(=O)NC3CCCCC3)ccc2O1 | inactive
7 | O=C(NCC(F)(F)F)[C@@H]1[C@@H](CO)[C@@H]2Cn3c(cccc3=O)[C@H]1N2C(=O)C1CCC1 | inactive
8 | Nc1ncn([C@@H]2C[C@H](O)[C@@H](CO)O2)c(=O)n1 | inactive
9 | C[C@H](CO)N1C[C@H](C)[C@H](CN(C)C(=O)Nc2cccc3ccccc23)Oc2ccc(NC(=O)Nc3ccccc3)cc2C1=O | inactive
10 | C[C@@H]1CN([C@H](C)CO)C(=O)c2cc(NC(=O)C3CCCCC3)ccc2O[C@@H](C)CCCCO[C@H]1CN(C)S(=O)(=O)c1ccccc1 | inactive
11 | C[C@H](CO)N1C[C@H](C)[C@H](CN(C)Cc2ccc(-c3ccccc3)cc2)Oc2ccc(NC(=O)Nc3ccc(F)cc3)cc2C1=O | inactive
12 | CNC(=O)Nc1ccc(-c2nc(N3C[C@H]4CC[C@@H](C3)O4)c3cnn(C4CCC5(CC4)OCCO5)c3n2)cc1 | active
13 | C[C@@H]1CN([C@@H](C)CO)C(=O)Cc2cc(NS(=O)(=O)c3ccc(Cl)cc3)ccc2O[C@H]1CN(C)C(=O)Nc1ccc(C(F)(F)F)cc1 | inactive
14 | CC(C)CC#Cc1cnc2c(c1)C(=O)N([C@H](C)CO)C[C@@H](C)[C@H](CN(C)C(=O)CCN1CCCCC1)O2 | inactive
15 | COc1ccc2c3c([nH]c2c1)[C@@H](CO)N(Cc1ccc(cc1)Cl)C[C@]13CCN(CCc2ccccc2)CC1 | active
16 | C[C@@H]1CCCCO[C@H](CN(C)C(=O)NC2CCCCC2)[C@H](C)CN([C@H](C)CO)C(=O)c2cc(NC(=O)NC3CCCCC3)ccc2O1 | inactive
17 | O=C(C[C@H]1C=C[C@H](NC(=O)Nc2ccc3c(c2)OCO3)[C@@H](CO)O1)NCCCN1CCOCC1 | inactive
18 | C[C@@H]1CCCCO[C@@H](CN(C)Cc2ccccc2)[C@@H](C)CN([C@@H](C)CO)C(=O)c2cc(NC(=O)Nc3ccc(C(F)(F)F)cc3)ccc2O1 | active
19 | C[C@H](CO)N1C[C@H](C)[C@H](CN(C)C(=O)Nc2ccc(C(F)(F)F)cc2)Oc2c(NC(=O)Nc3ccccc3)cccc2C1=O | inactive
20 | CO[C@H]1CN(C)C(=O)c2cc(NS(C)(=O)=O)ccc2OC[C@@H](C)N(C(=O)c2ccc3c(c2)OCO3)C[C@@H]1C | inactive
21 | C[C@H](CO)N1C[C@H](C)[C@@H](CN(C)Cc2ccc(C(F)(F)F)cc2)OCCCC[C@H](C)Oc2ccc(NC(=O)Nc3ccc(C(F)(F)F)cc3)cc2C1=O | inactive

Row | SMILES | cytotoxicity call
22 | C[C@@H]1CN([C@@H](C)CO)C(=O)c2cc(NC(=O)Nc3ccc(C(F)(F)F)cc3)ccc2O[C@@H](C)CCCCO[C@H]1CN(C)C(=O)c1ccccc1 | inactive
23 | C[C@H](CO)N1C[C@H](C)[C@H](CN(C)S(=O)(=O)c2cn(C)cn2)Oc2ccc(NC(=O)CCCN(C)C)cc2C1=O | inactive
24 | CO[C@@H]1[C@@H](O[C@@H]2O[C@H](C)[C@@H](O[C@H]3C[C@@](C)(O)[C@@H](OC(=O)CC(C)C)[C@H](C)O3)[C@H](N(C)C)[C@H]2O)[C@@H](CC=O)C[C@@H](C)[C@@H](O)/C=C\C=C/C[C@@H](C)OC(=O)C[C@H]1OC(C)=O | inactive
25 | COc1ccc(S(=O)(=O)N(C)C[C@H]2OCc3cn(nn3)CCCC(=O)N([C@@H](C)CO)C[C@H]2C)cc1 | inactive
26 | C[C@@H]1CCCCO[C@H](CN(C)S(=O)(=O)c2ccc(F)cc2)[C@H](C)CN([C@@H](C)CO)C(=O)c2cc(NS(=O)(=O)c3ccc(Cl)cc3)ccc2O1 | inactive
27 | C=C(O)C(=O)O | inactive
28 | C[C@H](CO)N1C[C@H](C)[C@H](CN(C)S(=O)(=O)c2cccs2)Oc2ncc(C#CC(C)(C)O)cc2C1=O | inactive
29 | COc1ccc(CN(C)C[C@@H]2OCCCC[C@@H](C)Oc3ccc(NC(=O)Nc4ccc(F)cc4)cc3C(=O)N([C@@H](C)CO)C[C@H]2C)cc1 | inactive
30 | COc1ccc(CN(C)C[C@H]2OCCCC[C@H](C)Oc3ccc(NC(=O)Nc4cccc5ccccc45)cc3C(=O)N([C@H](C)CO)C[C@@H]2C)cc1 | inactive
31 | Cn1c(=O)[nH]c2nnc(-c3ccccn3)nc2c1=O | inactive
32 | C[C@@H]1CCCCO[C@H](CN(C)Cc2ccc(C(F)(F)F)cc2)[C@H](C)CN([C@@H](C)CO)C(=O)c2cc(NC(=O)CCC(F)(F)F)ccc2O1 | inactive
33 | CNC(=O)c1cccc(S(N)(=O)=O)c1 | inactive
34 | C[C@H]1CN([C@@H](C)CO)C(=O)Cc2cc(NC(=O)Nc3ccc4c(c3)OCO4)ccc2O[C@H]1CN(C)Cc1ccc(-c2ccccc2)cc1 | inactive
35 | COc1ccc(S(=O)(=O)Nc2ccc3c(c2)C(=O)N([C@@H](C)CO)C[C@@H](C)[C@@H](CN(C)CC2CCCCC2)OCCCC[C@H](C)O3)cc1 | inactive
36 | C[C@@H]1CN([C@@H](C)CO)C(=O)Cc2cc(NC(=O)Nc3ccc(F)cc3)ccc2O[C@@H]1CN(C)Cc1ccc(-c2ccccc2)cc1 | inactive
37 | CC1(C)CC[C@]2(C(=O)O[C@@H]3O[C@H](CO)[C@@H](O)[C@H](O)[C@H]3O)CC[C@]3(C)C(=CC[C@H]4[C@@]5(C)CC[C@@H](O[C@@H]6O[C@H](C(=O)O)[C@@H](O[C@@H]7OC[C@@H](O)[C@H](O)[C@H]7O)[C@H](O[C@@H]7OC[C@](O)(CO)[C@H]7O)[C@H]6O)C(C)(C)[C@@H]5CC[C@]43C)[C@@H]2C1 | inactive
38 | Cc1ccc(S(=O)(=O)Nc2ccc3c(c2)C(=O)N([C@@H](C)CO)C[C@H](C)[C@@H](CN(C)Cc2ccc(C(F)(F)F)cc2)OCCCC[C@@H](C)O3)cc1 | active
39 | C[C@@H]1CN([C@@H](C)CO)C(=O)c2cc(NC(=O)Nc3ccc(C(F)(F)F)cc3)ccc2O[C@@H](C)CCCCO[C@@H]1CN(C)Cc1ccc2c(c1)OCO2 | inactive
40 | COc1ccc(S(=O)(=O)Nc2ccc3c(c2)C(=O)N([C@H](C)CO)C[C@H](C)[C@@H](CN(C)Cc2ccc(Cl)c(Cl)c2)OCCCC[C@@H](C)O3)cc1 | inactive
41 | C[C@H](CO)N1C[C@H](C)[C@@H](CN(C)C(=O)c2ccc3c(c2)OCO3)Oc2cc(-c3cncnc3)ccc2S1(=O)=O | inactive
42 | C[C@@H]1CN([C@@H](C)CO)C(=O)c2cccc(NC(=O)c3cnccn3)c2O[C@@H]1CN(C)CC1CCCCC1 | inactive

Row | SMILES | cytotoxicity call
43 | COC(=O)[C@H]1c2cc3c(c(O)c2[C@@H](O[C@@H]2O[C@H](C)[C@H](OC)[C@](C)(OC)[C@@H]2OC)C[C@@]1(C)O)C(=O)c1c(O)cc2c(c1C3=O)O[C@H]1O[C@@]2(C)[C@@H](O)[C@H](N(C)C)[C@@H]1O | inactive
44 | O=C(C[C@H]1C[C@H]2c3cc(NC(=O)NC4CCCC4)ccc3O[C@H]2[C@H](CO)O1)NCc1ccc(-c2ccccc2)cc1 | inactive
45 | COc1ccc2c3c([nH]c2c1)[C@@H](CO)N(CC1CCCC1)C[C@]13CCN(CC1)C(=O)c1ccc(cc1)F | active
46 | COCC#Cc1ccc2c(c1)O[C@@H](CN(C)S(=O)(=O)c1ccc(F)cc1)[C@@H](C)CN([C@H](C)CO)S2(=O)=O | inactive
47 | OC[C@@H]1CC[C@@H]2O[C@H](CCc3ccc(C#CCc4ccccc4)cc3)[C@@H](n3cc(-c4ccccc4)nn3)C[C@@H]2O1 | inactive
48 | COc1ccc(NC(=O)N(C)C[C@H]2Oc3c(NC(=O)Nc4cccc5ccccc45)cccc3C(=O)N([C@@H](C)CO)C[C@@H]2C)cc1 | active
49 | Cc1c(-c2c(-c3ccc(F)o3)sc3ncnc(O[C@H](Cc4ccccc4OCc4ccnn4CC(F)(F)F)C(=O)O)c23)ccc(OCCN2CCN(C)CC2)c1Cl | active
50 | CC(C)NC(=O)N(C)C[C@@H]1OCCCC[C@@H](C)Oc2ccc(NS(=O)(=O)c3cn(C)cn3)cc2C(=O)N([C@@H](C)CO)C[C@H]1C | inactive
51 | C[C@@H]1CN([C@@H](C)CO)C(=O)c2cccc(NC(=O)Nc3ccc(C(F)(F)F)cc3)c2O[C@H]1CN(C)Cc1ccc(C(=O)Nc2ccccc2N)cc1 | inactive
52 | COc1ccc(NC(=O)N(C)C[C@@H]2Oc3ccc(NC(=O)CCCCCC(=O)Nc4ccccc4N)cc3C(=O)N([C@@H](C)CO)C[C@@H]2C)cc1 | inactive
53 | C[C@@H]1CN([C@H](C)CO)C(=O)Cc2cc(NS(=O)(=O)c3ccc(Cl)cc3)ccc2O[C@H]1CN(C)Cc1ccc(Oc2ccccc2)cc1 | active
54 | COc1ccc(S(=O)(=O)Nc2cccc3c2O[C@@H](CN(C)S(=O)(=O)c2cn(C)cn2)[C@H](C)CN([C@H](C)CO)C3=O)cc1 | inactive
55 | C[C@@H]1CN([C@H](C)CO)C(=O)c2c(c3ccccc3n2C)-c2ccccc2CO[C@@H]1CN(C)C(=O)[C@H](C)c1ccccc1 | active
56 | CCOC(=O)c1cc2c(c(-c3cccc(-c4cccc(OC)c4)c3)n1)[C@@H](CCO)N(S(=O)C(C)(C)C)C2 (some centres not stated) | inactive
57 | CCC[C@@H](O)C#Cc1cnc2c(c1)C(=O)N([C@H](C)CO)C[C@H](C)[C@H](CN(C)C(=O)Nc1ccc(F)cc1)O2 | inactive
58 | COc1ccc(NC(=O)Nc2ccc3c(c2)C(=O)N([C@@H](C)CO)C[C@@H](C)[C@H](CN(C)C(=O)C2CCCCC2)OCCCC[C@H](C)O3)cc1 | inactive
59 | C[C@H]1CN([C@@H](C)CO)C(=O)c2cc(NS(=O)(=O)c3ccc(F)cc3)ccc2O[C@H]1CN(C)Cc1ccncc1 | inactive
60 | Cc1ccc(S(=O)(=O)Nc2ccc3c(c2)C(=O)N([C@@H](C)CO)C[C@H](C)[C@@H](CN(C)C(=O)Nc2ccc(F)cc2)OCCCC[C@H](C)O3)cc1 | inactive
61 | C[C@@H]1CN([C@@H](C)CO)C(=O)c2cc(NS(=O)(=O)c3ccc(F)cc3)ccc2O[C@@H](C)CCCCO[C@@H]1CN(C)Cc1ccc(C(=O)O)cc1 | inactive
62 | Cc1nn(C[C@@H](O)Cn2cnc3c2c(=O)n(C)c(=O)n3C)c(C)c1Br | inactive
